# PREPL inhibitor – inhibits the human prolyl oligopeptidase-like enzyme; 320,000 compounds, 0.68% hits; Q4J6C6; recombinant PREPL, fluorescence polarization activity-based probe; AID 2751; inhibition, % at 5.96 µM; in the data active = inhibition above about 43%;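 also: 0% = enzyme with DMSO and 100% = wells lacking enzyme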
# Fam108B counter – counter-screen for RBBP9 inhibitors: inhibitors of mouse Fam108B; inhibition, % at 9.51 µM; recombinant Fam108B, FP-Rh probe fluorescence polarization; 300,000 compounds, 0.33% hits;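 active = inhibition above the screen mean inhibition plus 3 SD, computed separately per campaign, cut at about 18% in these data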;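 also: inhibitors lower polarization as less probe binds the enzyme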
# LYPLA1 inh – counter-screen for PME1 inhibitors: inhibitors of human LYPLA1; inhibition, % at 5.9 µM; O75608; recombinant LYPLA1, FP-Rh probe fluorescence polarization; 320,000 compounds, 0.16% hits;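 active = inhibition above the mean of all tested compounds plus 3 SD, set per campaign, cut at about 14% in these data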;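 also: inhibitors block serine hydrolase probe labeling of LYPLA1 so polarization falls; 0% = enzyme with DMSO and 100% = wells lacking LYPLA1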
# LYPLA2 inh – LYPLA2 (human) inhibition in PME1 counter-screen. O95372. recombinant LYPLA2, FP-Rh probe fluorescence polarization. inhibition, % at 5.9 µM. 320,000 compounds, 0.38% hits. AID 2177;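 active = inhibition above the screen-wide mean plus 3 SD, limit set per campaign, cut at about 26% in these data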;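 also: 0% = LYPLA2 with DMSO and 100% = wells lacking LYPLA2 enzyme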
# Target sequence (O95372 whole entry, looked up): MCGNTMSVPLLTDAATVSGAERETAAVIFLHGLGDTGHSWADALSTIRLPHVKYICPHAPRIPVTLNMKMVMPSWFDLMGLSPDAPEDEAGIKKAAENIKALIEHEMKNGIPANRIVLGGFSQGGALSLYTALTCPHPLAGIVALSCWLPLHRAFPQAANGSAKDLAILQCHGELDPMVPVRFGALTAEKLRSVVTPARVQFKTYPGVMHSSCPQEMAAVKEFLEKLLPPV
# GSTO1 inh – blocks human GSTO1 in RBBP9 counter-screen | P78417 | 300,000 compounds, 1.1% hits | recombinant GSTO1, activity-based probe fluorescence polarization | inhibition, % at 5.96 µM;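 active = inhibition above the campaign mean inhibition plus 3 SD, cut at about 35% in these data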;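 also: 0% = GSTO1-1 with DMSO and 100% = wells lacking GSTO1-1 enzyme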
# PME-1 inh – blocks human protein phosphatase methylesterase 1; Q9Y570; recombinant PME-1, FP-Rh probe fluorescence polarization; inhibition, % at 5.9 µM; 320,000 compounds, 0.53% hits; AID 2130;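 active = inhibition above the campaign mean of all compounds plus 3 SD, cut at about 26% in these data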;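 also: competitive labeling of PME-1 active site by serine hydrolase directed probe; 0% = PME-1 with DMSO and 100% = wells lacking PME-1 enzyme; inhibitors block probe labeling so polarization falls and inhibition rises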
# Target sequence (Q9Y570 whole entry, looked up): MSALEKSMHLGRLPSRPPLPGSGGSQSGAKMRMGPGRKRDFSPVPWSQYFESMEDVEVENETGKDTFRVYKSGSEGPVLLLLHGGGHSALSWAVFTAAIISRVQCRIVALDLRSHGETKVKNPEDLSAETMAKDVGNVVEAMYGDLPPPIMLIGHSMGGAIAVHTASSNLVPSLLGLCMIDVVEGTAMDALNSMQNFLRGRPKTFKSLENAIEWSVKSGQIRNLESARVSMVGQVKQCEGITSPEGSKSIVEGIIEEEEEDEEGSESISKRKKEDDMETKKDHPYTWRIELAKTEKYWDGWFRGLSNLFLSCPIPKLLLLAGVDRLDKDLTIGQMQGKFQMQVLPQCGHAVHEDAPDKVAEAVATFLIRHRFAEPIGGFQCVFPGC
# GSTO1 inh conf – GSTO1 (human) inhibition, confirmation. inhibition, % at 5.96 µM. shares compounds with GSTO1 inh. 2,400 compounds, 54% hits. recombinant GSTO1, probe fluorescence polarization;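 active = inhibition above the primary screen's cutoff, its mean inhibition plus 3 SD, cut at about 35% in these data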;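 also: loss of polarization as inhibitors block binding of rhodamine sulfonate ester activity probe; 0% = GSTO1 with DMSO and 100% = wells lacking GSTO1 enzyme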
# GSTO1 ABPP inh – inhibitors of recombinant human GSTO1; shares compounds with GSTO1 inh; gel ABPP SE-Rh probe fluorescence; inhibition, % at 1 µM; 130 compounds, 30% hits; AID 463110;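 active = inhibition of the enzyme GSTO1 above about 75%, limit read from the data; inactive = inhibition below that limit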
# The depositor's hits bear a star; / = no result given. This is a sample that favours compounds with a hit; in the whole collection about 1.9% have one here.
SMILES,PREPL inhibitor,Fam108B counter,LYPLA1 inh,LYPLA2 inh,GSTO1 inh,PME-1 inh,GSTO1 inh conf,others
Cc1cc([N+](=O)[O-])c2c(c1C)C1C=CCC1C(c1ccccn1)N2 (stereo not given),18.2,11.9,-0.2,5.7,52.1*,7.5,10.2,
Cc1ccc(S(=O)(=O)Nc2c(O)ccc3ccccc23)cc1,4.7,2.1,-0.2,-0.2,23.3,6.2,/,
O=C(/C=C/Nc1ccc(F)c(Cl)c1)c1ccccc1,-29.8,-0.4,1.8,1.7,-2.6,1.1,/,
CCOc1ccccc1N1CCN(C2=C(NS(=O)(=O)c3cccs3)C(=O)c3ccccc3C2=O)CC1,33.6,17.9,4.2,9.2,62.5*,1.6,12.8,
COCCCNC(=O)CN(c1cc(Cl)ccc1OC)S(C)(=O)=O,-0.9,-3.5,0.6,-2.9,3.0,-3.7,/,
COc1ccc(CC(=O)NCC(=O)NC(Cc2ccccc2)C(=O)O)cc1 (stereo not given),9.9,-0.7,0.0,1.1,4.6,3.0,/,
C=CC[C@@H](Cc1ccc(F)cc1)C(=O)OC[C@@H]1CCCN1C(=O)[C@H](CC=C)CC(=O)NCCO,33.2,/,/,/,/,/,/,
CCN1/C(=C/c2ccc3cc(C)ccc3[n+]2CC)Sc2ccc3sccc3c21,38.7,-27.1,3.5,0.9,-108.0,-24.9,/,
C#CCOCCOCCOCCNc1nc(N2CCN(C(=O)Cn3cc(CCCN=C(N)N)nn3)CC2)nc(N2CCN(C(=O)[C@H]([C@@H](C)CC)n3cc(CCCCN)nn3)CC2)n1,11.7,-3.8,1.1,-1.4,-0.2,-9.6,/,
Cc1ccc(S(=O)(=O)N2CCN(CC(=O)N/N=C\c3ccc(O)c(O)c3)CC2)cc1,9.8,-3.8,0.1,6.5,45.9*,1.1,2.8,
COCCn1cnnc1SCC(=O)c1ccc(S(=O)(=O)N2CCCC2)cc1,12.4,-1.5,-4.2,-9.0,60.8*,0.2,60.8*,
CCN(CC)S(=O)(=O)c1cccc(C(=O)N/N=C/c2ccc(O)c(O)c2O)c1,10.3,11.3,-12.4,-9.0,63.1*,11.2,20.1,
COc1cccc2cc(C(=O)OCc3ccccc3)c(=O)oc12,5.3,2.6,-1.8,-3.6,-2.3,2.9,/,
O=C(CCl)N1CCN(CC(=O)N2CCCC2)CC1,4.0,1.0,1.4,-2.2,81.7*,-6.1,80.5*,GSTO1 ABPP inh=40.0
Oc1cccc(C=Nc2cccc3ccccc23)c1O,28.3,4.6,-14.9,-9.3,88.1*,3.0,9.9,
N#CCSc1nnc(-c2sc3ccccc3c2Cl)o1,-1.4,-8.6,-3.0,3.4,40.2*,4.4,32.5,
Cc1cc(C(=O)N/N=C/c2ccc([N+](=O)[O-])o2)c(C)o1,19.6,5.9,-7.0,-2.5,38.1*,3.0,6.8,
O=C(CCl)N(CCc1ccccc1)CCc1ccccc1,-13.7,0.6,-0.8,-4.9,79.1*,-1.1,95.7*,GSTO1 ABPP inh=82.0*
COc1cccc(N=Nc2c(=O)[nH]n3c(C)cc(C)nc23)c1,19.1,13.2,-1.3,2.5,38.1*,-2.1,3.3,
C/C(=N\N1CCN(c2ccc(Cl)cc2)CC1)c1cccc([N+](=O)[O-])c1,7.4,2.1,1.8,3.4,2.2,8.5,/,
CC(=O)N(C1=C(Cl)C(=O)c2ccccc2C1=O)C1CCCCC1,7.9,3.5,0.9,2.6,55.8*,9.3,72.8*,
Nc1nc2c(s1)CCc1c-2cnn1-c1ccccc1,33.0,14.2,-5.8,-11.4,72.3*,11.8,70.7*,
Cc1oc2c(O)c(O)ccc2c(=O)c1-c1cnn(-c2ccccc2)c1,31.1,4.4,-10.6,0.9,59.4*,3.4,23.5,
O=[N+]([O-])c1ccc2[nH]c(O)c(N=NC(=S)NCC3CCCO3)c2c1 (stereo not given),9.2,-2.5,1.9,3.7,40.3*,4.3,45.4*,
Nc1ccc2nn(-c3ccc(F)cc3)nc2c1,9.0,2.3,-5.0,-4.5,43.3*,-2.8,47.6*,
SMILES,PREPL inhibitor,Fam108B counter,LYPLA1 inh,LYPLA2 inh,GSTO1 inh,PME-1 inh,GSTO1 inh conf,others
COC(=O)c1ccccc1NC(=O)C1CCN(S(=O)(=O)c2cc(C)ccc2OC)CC1,13.4,0.2,-0.4,4.5,73.8*,3.4,1.3,
O=C(NC1CCCCC1)C(c1ccccc1F)N(Cc1ccco1)C(=O)c1ccccn1 (stereo not given),-7.8,2.2,0.5,-3.5,37.8*,-3.8,7.0,
CCn1cc(NC(=O)CCl)c(C)n1,4.7,-4.5,-2.1,-1.6,72.4*,4.8,80.9*,
Cc1cc(C)c2c(n1)nn1c(N3CCN(c4ccccc4C)CC3)cc(C)nc21,21.6,0.9,1.5,3.9,7.7,-7.9,/,
COc1ccc(/C=N/N2C(C)CCCC2C)cc1O (stereo not given),19.3,-4.5,-0.2,1.3,-1.6,3.8,/,
Cc1cccc(C)c1NC(=O)CNC(=O)c1ccc(N2CCCC2)c([N+](=O)[O-])c1,5.8,/,4.4,0.8,/,2.4,/,
O=[N+]([O-])c1cc(S(=O)(=O)N2CCCC2)ccc1NN=C1CCCCC1,3.6,-2.0,-1.3,6.5,-2.7,2.2,/,
COc1cc(/C=C2\SC(N)=NC2=O)cc(Br)c1O,7.7,0.7,-4.3,0.0,61.3*,-0.2,65.6*,
CN(C)S(=O)(=O)c1ccc(C(=O)/C=C/c2cccnc2)cc1,7.9,-0.2,-4.3,2.3,2.7,-1.0,/,
CC(=O)c1cc2cc(O)ccc2o1,8.9,-3.0,3.0,-0.9,-0.8,-2.4,/,
Nc1ncnc2oc(-c3ccco3)c(-c3ccco3)c12,19.9,16.0,-6.6,-4.0,55.6*,3.3,19.8,
CCOc1ccccc1/C=N/N1CCN(Cc2ccccc2)CC1,15.8,-1.5,-0.9,-2.5,3.4,1.3,/,
O=C1C(NS(=O)(=O)c2cccs2)=C(N2CCN(c3cccc(C(F)(F)F)c3)CC2)C(=O)c2ccccc21,39.9,8.9,-0.6,3.3,48.2*,21.2,13.7,
CCCCc1nnc(NC(=O)CCS(=O)(=O)c2ccc(Cl)cc2)s1,2.9,/,3.1,1.1,/,9.3,/,
c1coc(-c2nc3ccccc3nc2-c2ccco2)c1,31.8,14.9,-0.6,6.7,61.5*,7.8,60.6*,
COc1ccc(/C=C2\SC(=O)NC2=S)cc1OC,9.8,10.3,-0.7,2.0,61.5*,-0.7,72.1*,
COc1cccc(C=Nc2cc(C)on2)c1O,15.6,8.8,1.0,6.3,6.4,-2.6,/,
CCC(=O)Nc1c(C#N)c2nc3ccccc3nc2n1C1CCCCC1,4.8,2.0,-0.5,0.9,17.8,4.0,/,
CC1=NN(c2ccccc2)C(=O)/C1=C\C=C1\N(C)c2ccccc2C1(C)C,23.2,-2.2,0.3,3.9,3.3,2.1,/,
CN(C)c1ccc(C(CNS(=O)(=O)c2ccc(F)c(F)c2)c2c[nH]c3ccccc23)cc1 (stereo not given),16.4,3.5,-5.0,0.1,-4.5,2.2,/,
Cc1ccc(S(=O)(=O)NC2CCCC2)cc1C(N)=O,10.5,1.0,-1.1,0.4,3.9,2.5,/,
COc1ccc(/C=N/NC(=O)c2nnn(-c3nonc3N)c2CN(C)C2CCCCC2)cc1,-0.8,1.1,-4.9,-0.1,5.3,-6.4,/,
